The results in this text go back to the supplement of paper PMC10941209.

Structures are written as SMILES.

This experiment relates to HFF. The experiment in a line: cell viability relative to DMSO control; higher = less cytotoxic. The settings on record: 1 µM; 72 h. The protocol: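 Single-dose cytotoxicity screen of the MMV Pandemic Response Box at 1 uM on human foreskin fibroblasts (HFF), 72 h at 37 C. Viability measured by MTT (OD 550 nm) and normalised to the DMSO control (% survival).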
Usually cell viability stands for a per cent measure of how many cells are alive, often set against a control. `NC(=O)c1[nH]c2ccc(S(N)(=O)=O)cc2c1-c1ccccc1` yielded a cell viability of 75.8%.

Turning to `O=C(CCCC(F)(F)F)N1CCC(c2nc(-c3nccs3)no2)CC1`, the cell viability stood at 67.4%. In the case of `NC(=O)c1ccccc1NC(=O)c1ccc(C(=O)Nc2ccccc2C(N)=O)cc1`, the cell viability is 63.5%. For `CN1CCN(Cc2ccc(-c3cnc4[nH]cc(-c5ccc6[nH]ccc6c5)c4c3)cc2)CC1`, the cell viability came out at 75.3%.

The molecule `O=C(Nc1ncc(Cc2cccc3ccccc23)s1)C1CCCCC1` registered a cell viability of 58.6%. The molecule `COc1ccc2sc3c(c2c1)NC(C)CNC3=O` (stereo not given) returned a cell viability of 82.1%. Turning to `N[C@H](CCC(=O)N[C@@H](Cc1c[nH]c2ccccc12)C(=O)O)C(=O)O`, the cell viability amounted to 61.9%. For `Nc1nc2c(ncn2COCCO)c(=O)[nH]1` the value was 68.8%. In turn, `NC(=S)N/N=C/c1ncccc1N` returned a cell viability of 65.3%.

In turn, `Cc1nc2ccc(Cl)cc2c(-c2ccccc2)c1CC(=O)O` displayed a cell viability of 77%. `CC[C@H]1OC(=O)[C@H](C)[C@@H](O[C@H]2C[C@@](C)(OC)[C@@H](O)[C@H](C)O2)[C@H](C)[C@@H](O[C@@H]2O[C@H](C)C[C@H](N(C)C)[C@H]2O)[C@](C)(O)C[C@@H](C)C(=O)[C@H](C)[C@@H](O)[C@]1(C)O` displayed a cell viability of 71.6%. Molecule `CC(C)(C)c1cc(CCC(=O)N2CCC2)cc(C(C)(C)C)c1O` came in with a cell viability of 72.6%. Regarding `CC(C)(C)c1ccc(C(Cn2cccc(C(F)(F)F)c2=O)NC2Cc3ccccc3C2)cc1` (stereo not given), the cell viability is 67.8%. The result for `COc1cc2c(O)c3c(c(-c4ccc5c(c4)OCO5)c2cc1OC)C(=O)OC3` reads 66.8%. For `CCNC(=O)Nc1cn2c(-c3ncc(CC)cn3)cc(-c3cccnc3)cc2n1` the value was 71.6%. On to `N#CCN1C(=O)COc2cc(F)c(N3C(=O)c4ccccc4C3=O)cc21`, for which the cell viability was 63.5%. For `O=C(Nc1ccc(-c2ccccc2)cc1)C1=C(O)C(Cc2ccccc2)OC1=O` (stereo not given), the cell viability turned out to be 69.3%.

In turn, `CC(C)N(c1cc(-c2ccccc2)sc1C(=O)O)C(=O)[C@H]1CC[C@H](C)CC1` came in with a cell viability of 67.5%.

`N=C(N)c1ccc(COc2ccc(Cl)cc2)cc1` returned a cell viability of 65.4%. For `CC(C)(C)c1cccc(-c2nc3cc(C(=N)N)ccc3[nH]2)c1O` the value was 64.8%; for `c1cc(CN2CCCNCCNCCCNCC2)ccc1CN1CCCNCCNCCCNCC1`, 63.9%.

Molecule `COC(=O)Nc1nc2cc([S+]([O-])c3ccccc3)ccc2[nH]1` (stereo not given) returned a cell viability of 64.6%. For the molecule `CCc1cc(Cc2cnc(N)nc2N)cc2c1N(C)CCC2C` (stereo not given), the cell viability stood at 71.9%.

`O=c1[nH]cnc2c1ncn2[C@H]1CC[C@@H](CO)O1` displayed a cell viability of 72.2%. In the case of `O=C1C=C(c2ccccc2)S(=O)(=O)c2ccccc21`, the cell viability came out at 67.5%. The result for `CC(C)Nc1nc2cc(Cl)c(Cl)cc2n1[C@H]1O[C@@H](CO)[C@H](O)[C@@H]1O` reads 67.8%; that for `CC(=N)N1CC[C@H](SC2=C(C(=O)O)N3C(=O)[C@@H]([C@@H](C)O)[C@H]3C2)C1`, 63.8%. In the case of `CCc1cc(O)c(Oc2ccc(C(N)=O)cc2F)cc1F`, the cell viability was 67.9%. In the case of `NCCCc1ccccc1C(=O)Nc1ncc([N+](=O)O)s1`, the cell viability amounted to 65%.

Turning to `O=C(Nc1cccc(C2=NCCN2)c1)c1ccc(-c2ccc(C(=O)Nc3cccc(C4=NCCN4)c3)cc2)cc1`, the cell viability was 63.4%.

Take `Fc1ccc2c(/C=C/c3nnn[nH]3)c[nH]c2c1`: the cell viability was 71.2%. The molecule `CC(C)(C)NC(=O)[C@@H]1C[C@@H]2CCCC[C@@H]2CN1C[C@@H](O)[C@H](Cc1ccccc1)NC(=O)[C@H](CC(N)=O)NC(=O)c1ccc2ccccc2n1` had a cell viability of 78.9%. The result for `O=C(NCc1ccccc1Cl)c1cnc2ccccc2n1` reads 71.4%; that for `NS(=O)(=O)c1ccc(NC(=O)NC(c2ccccc2)c2ccccc2)cc1`, 72.8%. The result for `NC[C@H]1O[C@H](O[C@H]2[C@H](O)[C@@H](O[C@H]3O[C@H](CO)[C@@H](O)[C@H](N)[C@H]3O)[C@H](N)C[C@@H]2N)[C@H](N)C[C@@H]1O` reads 68.2%; that for `O=C(NC(=O)N1CCCc2ccccc21)c1ccc(Cl)cc1Cl`, 70.2%. `O=C(Nc1nnc(-c2ccc(Cl)cc2)o1)c1nc2ccccc2s1` returned a cell viability of 65.8%.

On to `COc1ccc2c(c1)cc(CNC(=O)c1cc3ccccc3o1)n2CC(=O)O`, for which the cell viability turned out to be 62.5%. Take `Nc1nc(O)c(Br)c(-c2cccc(Cl)c2)n1`: the cell viability was determined as 61.7%.

`COc1ccc(SCC(=O)N2c3ccccc3Sc3ccccc32)cc1` displayed a cell viability of 69.2%.
